Screening data deposited in PubChem BioAssay by National Center for Advancing Translational Sciences (NCATS).
ALOX12 inh: ALOX12 (human) lipoxygenase inhibition. P18054. purified 12hLO, xylenol orange hydroperoxide absorbance. Potency, µM (highest dose often 108 µM), inactives show top-dose activity change, negative = inhibition, actives largely listed as inhibitors. 1.1% of 580,000 active. AID 1671190
Target sequence (P18054 whole entry, looked up): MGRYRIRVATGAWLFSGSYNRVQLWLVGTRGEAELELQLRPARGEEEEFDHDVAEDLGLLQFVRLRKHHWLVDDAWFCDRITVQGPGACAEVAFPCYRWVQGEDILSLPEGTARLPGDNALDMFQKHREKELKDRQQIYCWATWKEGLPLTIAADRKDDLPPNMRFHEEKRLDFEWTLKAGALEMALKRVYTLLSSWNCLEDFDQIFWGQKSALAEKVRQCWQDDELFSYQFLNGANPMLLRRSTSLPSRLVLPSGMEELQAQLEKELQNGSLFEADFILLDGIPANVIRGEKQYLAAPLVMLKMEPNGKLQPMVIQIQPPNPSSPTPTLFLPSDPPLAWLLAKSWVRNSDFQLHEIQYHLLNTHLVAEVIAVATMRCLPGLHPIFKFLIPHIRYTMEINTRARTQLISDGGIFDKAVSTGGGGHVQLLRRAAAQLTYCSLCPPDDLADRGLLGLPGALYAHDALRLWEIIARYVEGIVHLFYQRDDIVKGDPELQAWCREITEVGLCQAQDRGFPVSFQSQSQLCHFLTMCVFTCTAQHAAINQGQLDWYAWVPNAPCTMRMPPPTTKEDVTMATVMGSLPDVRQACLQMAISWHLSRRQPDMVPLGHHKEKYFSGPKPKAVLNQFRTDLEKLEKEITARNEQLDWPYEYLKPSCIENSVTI
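Purified human 12hLO at 150 nM in 25 mM Hepes, 0.01% Triton X-100, pH 7.0, preincubated 15 min at room temperature with compound. Reaction started with 40 uM arachidonic acid, 30 min at room temperature. Hydroperoxide measured by Fe-xylenol orange, 573/405 nm absorbance ratio.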
DT40 TDP1 no CPT: qHTS for Inhibitors of human tyrosyl-DNA phosphodiesterase 1 (TDP1): qHTS in cells in absence of CPT; DT40 Tdp1-/- hTDP1 cells, no CPT, ATP luminescence, 48 h; Potency, µM (doses to about 46.2 µM), for the others: top-dose activity change, negative = growth inhibition, hits mostly inhibitors; 15% of 420,000 active; note: nearly all actives have a fitted effect of over 55% in size
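Stably hTDP1-transfected Tdp1-null chicken DT40 cells were treated with library compounds minus camptothecin and grown for at least 48 hr at 37 °C, after which cellular ATP was quantified by luminescence.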
VP16 counter: counter-screen for ROR gamma inhibitors: Gal4-VP16 reporter; Drosophila S2 Gal4-VP16 UAS-luciferase, luminescence, 20 h; Potency, µM (top dose mostly 53.6 µM), for the others: at the highest dose activity, negative = inhibition, actives largely listed as inhibitors; 3.5% of 310,000 active;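 note: Gal4-VP16 expression switched on by copper sulfate through the metallothionein promoter; nearly all actives have a fitted effect of over 50% in size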
ELG1 DNA repair: blocks ELG1-dependent DNA repair in HEK293T cells. HEK293T ELG1-luciferase reporter, luminescence, 16 h; DNA damage induced by 5-fluorouridine. Potency, µM (doses to about 46.1 µM), inactives show at the top dose activity change, negative = inhibition, most hits filed as inhibitors. 2.3% of 330,000 active; note: nearly all actives have a fitted effect of over 55% in size
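DMSO vehicle served as the neutral condition. Each well held 2,000 cells given 5-fluorouridine plus compound; after 16 hr at 37 °C/5% CO2, ONE-Glo was added and luciferase measured 30 min later.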
TDP1 cell CPT: growth inhibition of DT40 Tdp1-/-;hTDP1 cells with camptothecin (screen for TDP1 inhibitors) | chicken DT40 Tdp1-/-;hTDP1 cells + 20 nM CPT, ATP luminescence, 48 h | Potency, µM (top dose mostly 46.2 µM), for the others: at the top dose activity change, negative = growth inhibition, most hits filed as inhibitors | 12% of 420,000 active; note: nearly all actives have a fitted effect of over 55% in size
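Chicken DT40 Tdp1-/- cells complemented with human TDP1, 400 cells/well, exposed to compounds plus 20 nM camptothecin for at least 48 h at 37 C; viability read as ATP content by CellTiter-Glo luminescence.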
RORgamma inh: ROR gamma (mouse) transcription inhibition. P51450. Drosophila S2 Gal4-RORgamma UAS-luciferase reporter, 20 h. Potency, µM (highest dose often 53.6 µM), for inactives: at the top dose activity change, negative = inhibition, most hits filed as inhibitors. 5.4% of 310,000 active. AID 2551; note: nearly all actives have a fitted effect of over 60% in size
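Drosophila Schneider cells stably carrying a metallothionein-driven Gal4 DBD–ROR gamma fusion and a UAS-Photinus luciferase reporter were exposed to compound for 1 hr, then induced with copper sulfate (700 uM final) for 20 hr at ambient temperature before luminescence reading.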
An asterisk follows results filed as active; i = inactive; ? = inconclusive; / = no result shown; ! = not confirmed by another sample; [ ] = remark or other dose. Sampled rows, rich in hits. Any-hit rate of the full collection: about 15%. Calls come from the whole dose curve; as a rule, active = well fitted curve in the direction sought with a large enough effect; inconclusive = small, poorly fitted or top-dose-only effect, or another doubt; inactive = no such curve, though single readings can be large; an effect the other way counts as inactive or inconclusive. % is set by controls: 0 for no effect and ±100 for the full control effect; potency is the fitted concentration of half-maximal effect.

SMILES | ALOX12 inh | DT40 TDP1 no CPT | VP16 counter | ELG1 DNA repair | TDP1 cell CPT | RORgamma inh
NC(=O)C1CCN(CC(=O)Nc2cccc(Cl)c2)CC1 | 13% | / | / | / | / | /
CCc1c(C2(O)CCCCC2)[nH]c2cc(C(F)(F)F)ccc12 | / | 13µM* | ? | -10% | ? | -7%
O=C(CCCC(=O)N1CCN(c2ccc([N+](=O)[O-])cc2)CC1)c1ccccc1 | -17% | 10µM* | -8% | -2% | ? | ?
CNC(=S)NNC(=O)CCn1nc(C)c(Br)c1C | 21% | ? | 4µM* | / | ? | 0.63µM*
COc1cccc(C(=O)N2CCCC3(C2)NC(=O)N(Cc2ccc(C)cc2)C3=O)c1OC (centres undefined) | 8% | / | / | / | / | /
CCc1nc(-c2ccc(OC3CCN(C(=O)c4sc(C)nc4C)C3)cc2)no1 (centres undefined) | 43% | / | / | / | / | /
CCCCN(CCC(=O)NCCCOC)C(=O)c1ccoc1 | 12% | / | / | / | / | /
Cc1ccc(NS(=O)(=O)c2cc(NC(=O)C(C)Oc3ccccc3)ccc2C)c(C)c1 (centres undefined) | -1% | 23µM* | -7% | ? | ? | 1%[10 µM]
Cc1oc(-c2ccc(Cl)cc2)cc1C(=O)N1CCC1(C)C(=O)O (centres undefined) | ? | ? | / | / | 29µM* | /
Cc1nn(Cc2ccc(Cl)cc2Cl)c(C)c1NC(=O)c1nn(C)cc1Cl | -18% | 9.2µM* | -1% | -21% | 8.2µM* | 4%
O=C(c1cc2ccccc2oc1=O)N1CCCc2ccccc21 | 0% | / | / | / | / | /
CCCSc1ncnc2c1c(-c1ccccc1)cn2-c1ccccc1OC | -16% | 21µM* | / | / | ? | /
COc1cc2c(C#N)c(N3CCCCC3)nc(N)c2c(N)n1 | 18% | 13µM* | 2% | ? | 9.2µM* | -4%
COc1cc(-c2nc(Cn3nnc(C(=O)Nc4ccccc4)c3C)c(C)o2)cc(OC)c1OC | -12% | 26µM* | / | / | ? | /
CCOc1ccccc1CNC(=O)C(CC)n1nc(CC)n2c(cc3oc(C)cc32)c1=O (centres undefined) | -25% | / | / | / | / | /
O=C(N/N=C\c1ccc(F)cc1)c1ccc(F)cc1 | -3% | 3% | -6% | ? | 12% | -19%
CCN(CC)c1nc2ccccc2nc1C(=O)Nc1ccc(Cl)cc1 | -1% | / | / | / | / | /
CC(C)CN1C(=O)c2ccc(C(=O)Nc3ccc(O)cc3C(=O)O)cc2C1=O | 0% | -4% | -2% | 21% | 8% | 15%
CCC(=O)Nc1ccccc1C(=O)OCc1ccc(C(=O)c2ccccc2)cc1 | -10% | ? | -29% | 19% | 21µM* | ?
CC1=C(C(=O)Nc2cccc(C(=O)N3CCN(c4cccc(C(F)(F)F)c4)CC3)c2)SCCO1 | -9% | 26µM* | ? | -29% | 15µM* | 37%
COCCc1nncn1C1CCN(C(=O)c2ccc(C)c(F)c2)CC1 | 62% | / | / | / | / | /
COc1cc(NC(=O)COC(=O)CCCC2=NS(=O)(=O)c3ccccc3N2)cc(OC)c1 | -13% | 16% | -4% | 11% | 0% | -14%
CCN(c1ccccc1)S(=O)(=O)c1ccc(C(=O)N2CCN(c3ccccc3F)CC2)cc1 | -1% | 21µM* | / | / | ? | /
COc1cc(C(=O)Nc2oc3ccccc3c(=O)c2-c2ccc3c(c2)OCO3)cc(OC)c1OC | -9% | / | / | / | / | /
Cc1ccc(NC(=O)c2cnn3c2NC(=C2CC2)C=C3C(F)F)cc1C | / | ? | / | / | -1% | /
SMILES | ALOX12 inh | DT40 TDP1 no CPT | VP16 counter | ELG1 DNA repair | TDP1 cell CPT | RORgamma inh
CCN(CC)c1ccc(NC(=O)c2cccc(OC)c2)c(C)c1 | -2% | ? | 23% | 1% | 29µM* | -8%
CS(=O)(=O)N1CC2(CCCN2Cc2cccc(C(N)=O)c2)Cc2ccccc21 (centres undefined) | 34% | / | / | / | / | /
Cc1nc2c(OCC(=O)c3ccccc3)cccn2c(=O)c1-c1cc(C)n(-c2ccc(Cl)cc2)n1 | 3% | / | / | / | / | /
CC(C)c1ccc(NC(=O)N2CCC(c3nc4ccccc4o3)CC2)cc1 | 24% | 18µM* | -5% | -19% | 21µM* | 40%
COc1ccccc1Cn1c(CNS(=O)(=O)c2ccc3c(c2)CCCC3)nc2cccnc21 | -26% | ? | / | / | ? | /
CCOC(=O)c1ccc(/C=C2\c3ccccc3C(=O)N2c2ccccc2)cc1F | 0% | ? | / | ? | 18µM* | /
CCN(CC)c1ccc(NC(=O)C2COc3ccc(OC)cc3C2)c(C)c1 (centres undefined) | -26% | 1µM* | / | / | 0.58µM* | /
CCN(CCCNC(=O)CC1=C2CCCCC2NC1=O)c1ccccc1 (centres undefined) | -1% | / | / | / | / | /
CC(=O)Nc1ccc(C(C#N)=Cc2ccc(N(C)CCC#N)cc2)cc1 | 4% | 15µM* | / | / | ? | /
CN(C)CCNC(=O)CNc1nc(Cl)nc2nc[nH]c12 | -7% | / | / | / | / | /
CCNC(=O)N1C[C@H]2OC(=O)N(Cc3ccc(OC)c(OC)c3)[C@H]2C1 | 31% | / | / | / | / | /
O=C1NC(Nc2nccs2)(C(F)(F)F)C(=O)N1CCc1ccccc1 (centres undefined) | 9% | -17% | ? | -17% | -10% | 13µM*
Cc1ccc(Cc2c(C)nc3nc(SCC(=O)NCCCN4CCCCCC4)nn3c2C)cc1 | ? | ? | 2% | ? | ? | -16%
Cc1cc(C(=O)COc2ccc3ccc(=O)oc3c2)c(C)n1CC(F)(F)F | -3% | / | / | / | / | /
CCN(CC)C(=O)N1CCCC(Cc2ncc(C)n2Cc2ccc(F)cc2)C1 (centres undefined) | 18% | / | / | / | / | /
CC(C)CN(CC(C)C)C(=O)CC(=O)NC(=O)c1ccc(Cl)cc1 | ? | -8% | -10% | -2% | 4% | 36%
Cc1cc2c(cc(C(=O)NCCCN3CCOCC3)n2Cc2ccc(Cl)cc2)o1 | -2% | ? | 10µM* | ? | ? | ?
O=C(N/N=C/c1cccc2ccccc12)c1cccs1 | / | ? | 0% | ? | 26µM* | -29%
CCCC(=O)N1CCC2(CC1)CC(N(Cc1ccc(F)cc1)C1CC1)CCO2 (centres undefined) | -5% | / | / | / | / | /
COc1ccc(N2CCN(c3oc(COc4ccc(Cl)cc4Cl)nc3C#N)CC2)cc1 | 395% | 9.2µM* | 1% | 2% | ? | 25%
O=c1cc(COc2ccc(-c3ccccc3)cc2Cl)nc2sccn12 | -22% | / | / | / | / | /
O=C1NC(=O)C(c2ccccc2[N+](=O)[O-])=C1Nc1ccc(O)c(Cl)c1 | ? | 27µM*! | 0% | ? | 7.3µM*! | ?
